Calls of active or inactive are those of the source.
Columns and labels:
[1] = test system: Plasmodium falciparum Sir2 (PF13_0152, Sir2A); test: Plasmodium falciparum Sir2A binding compounds – biochemical, small-molecule microarray, 635 nm fluorescence, primary screen (AID 1098); conditions: fluorescence 635 nm, higher = more signal;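 further: score merges spot fluorescence intensity with its signal-to-noise ratio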
[2] = probe aDKK1 binding to arrayed compounds – biochemical, biotinylated probe, 635/667 nm fluorescence, primary screen (AID 1099); conditions: small-molecule microarray, higher = more signal;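 further: score merges 667nm spot fluorescence with signal to noise across triplicate slides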
[3] = probe aCHRDL2 binding to arrayed compounds – biochemical, biotinylated probe, 635/667 nm fluorescence, primary screen (AID 1100); conditions: small-molecule microarray, higher = more signal
[4] = change in splice reporter luminescence, either direction, cell-based, HEK293, spliceosome inhibition project, primary screen (AID 1101); conditions: HEK293 splicing luciferase reporter, 24 h, higher = more signal, called active from +8 up or from −8 down;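 further: HEK293 cells carrying a splicing-competent luciferase reporter gene; test concentration not given here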
[5] = target: Fibroblast growth factor 10 (Homo sapiens) (UniProt O15520); test: compounds binding fibroblast growth factor 10 – biochemical, small-molecule microarray, 635 nm fluorescence, primary screen (AID 1102); conditions: FGF10 binding, fluorescence 635 nm, higher = more signal
Sequence of Fibroblast growth factor 10 (Homo sapiens) (O15520 whole entry, looked up): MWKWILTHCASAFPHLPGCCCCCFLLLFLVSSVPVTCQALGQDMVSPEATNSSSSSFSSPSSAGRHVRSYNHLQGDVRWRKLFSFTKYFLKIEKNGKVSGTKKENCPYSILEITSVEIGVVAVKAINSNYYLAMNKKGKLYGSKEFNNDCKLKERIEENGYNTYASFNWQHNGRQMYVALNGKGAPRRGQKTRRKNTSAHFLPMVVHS

[6] = test system: glycogen synthase kinase-3 (GSK3A per assay name; protocol says GSK3B); test: compounds binding glycogen synthase kinase-3 – biochemical, small-molecule microarray, 635 nm fluorescence, GSK3A, primary screen (AID 1103); conditions: fluorescence 635 nm, higher = more signal; further: the record names both GSK3A and GSK3B
[7] = target: Epidermal growth factor receptor (Homo sapiens) (UniProt P00533); test: compounds binding epidermal growth factor receptor – biochemical, small-molecule microarray, 635 nm fluorescence, primary screen (AID 1104); conditions: EGFR binding, higher = more signal;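 further: score merges 667 nm emission intensity with spot signal to noise over triplicate slides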
Sequence of Epidermal growth factor receptor (Homo sapiens) (P00533 whole entry, looked up): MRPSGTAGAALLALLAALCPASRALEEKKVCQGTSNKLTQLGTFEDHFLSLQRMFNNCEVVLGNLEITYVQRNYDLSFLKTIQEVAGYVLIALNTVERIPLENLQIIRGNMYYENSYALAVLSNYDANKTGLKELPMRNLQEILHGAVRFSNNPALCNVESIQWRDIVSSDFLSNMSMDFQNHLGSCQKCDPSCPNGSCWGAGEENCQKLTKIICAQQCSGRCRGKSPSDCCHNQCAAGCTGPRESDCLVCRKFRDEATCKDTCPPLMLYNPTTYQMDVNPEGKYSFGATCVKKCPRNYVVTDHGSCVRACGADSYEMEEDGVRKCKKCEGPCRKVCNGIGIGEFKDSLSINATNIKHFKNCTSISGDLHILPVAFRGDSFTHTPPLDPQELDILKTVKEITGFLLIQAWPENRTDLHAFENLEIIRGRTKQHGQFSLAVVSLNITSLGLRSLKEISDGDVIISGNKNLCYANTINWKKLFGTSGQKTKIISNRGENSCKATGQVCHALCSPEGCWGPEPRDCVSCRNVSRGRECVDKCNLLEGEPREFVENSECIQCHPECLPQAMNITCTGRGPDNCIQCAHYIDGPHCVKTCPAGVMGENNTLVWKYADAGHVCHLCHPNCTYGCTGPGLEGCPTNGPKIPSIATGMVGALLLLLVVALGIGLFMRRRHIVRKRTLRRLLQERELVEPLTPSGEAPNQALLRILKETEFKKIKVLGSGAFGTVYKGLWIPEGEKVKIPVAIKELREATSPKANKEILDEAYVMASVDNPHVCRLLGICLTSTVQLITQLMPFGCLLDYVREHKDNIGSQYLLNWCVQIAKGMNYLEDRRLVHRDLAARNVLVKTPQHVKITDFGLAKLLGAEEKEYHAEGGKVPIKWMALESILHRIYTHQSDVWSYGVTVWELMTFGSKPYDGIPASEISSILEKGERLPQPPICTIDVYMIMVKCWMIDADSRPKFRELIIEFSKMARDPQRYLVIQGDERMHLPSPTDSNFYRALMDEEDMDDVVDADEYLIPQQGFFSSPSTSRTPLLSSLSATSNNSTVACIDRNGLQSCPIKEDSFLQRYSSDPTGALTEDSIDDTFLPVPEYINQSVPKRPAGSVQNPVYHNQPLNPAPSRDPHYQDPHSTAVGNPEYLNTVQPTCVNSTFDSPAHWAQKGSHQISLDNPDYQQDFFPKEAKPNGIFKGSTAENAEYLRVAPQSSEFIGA

[8] = target: Follistatin-related protein 3 (Homo sapiens) (UniProt O95633); test: compounds binding follistatin-related protein 3 – biochemical, small-molecule microarray, 635 nm fluorescence, primary screen (AID 1105); conditions: FSTL3 binding, higher = more signal;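 further: score merges emission near 667 nm and signal to noise per printed spot across three slides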
Sequence of Follistatin-related protein 3 (Homo sapiens) (O95633 whole entry, looked up): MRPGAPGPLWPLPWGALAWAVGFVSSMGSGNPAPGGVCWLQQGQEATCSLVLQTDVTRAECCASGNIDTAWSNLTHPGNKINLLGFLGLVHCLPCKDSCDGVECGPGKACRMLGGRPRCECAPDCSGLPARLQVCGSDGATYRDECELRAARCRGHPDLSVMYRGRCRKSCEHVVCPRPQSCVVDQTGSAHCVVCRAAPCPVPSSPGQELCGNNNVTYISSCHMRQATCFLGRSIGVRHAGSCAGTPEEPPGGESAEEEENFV

[9] = target: Dickkopf-related protein 1 (Homo sapiens) (UniProt O94907); test: small molecules binding DKK1 protein – biochemical, small-molecule microarray, 635 nm fluorescence scan, primary screen (AID 1106); conditions: higher = more signal;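 further: score merges emission near 667 nm with signal to noise over three replicate slides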
Sequence of Dickkopf-related protein 1 (Homo sapiens) (O94907 whole entry, looked up): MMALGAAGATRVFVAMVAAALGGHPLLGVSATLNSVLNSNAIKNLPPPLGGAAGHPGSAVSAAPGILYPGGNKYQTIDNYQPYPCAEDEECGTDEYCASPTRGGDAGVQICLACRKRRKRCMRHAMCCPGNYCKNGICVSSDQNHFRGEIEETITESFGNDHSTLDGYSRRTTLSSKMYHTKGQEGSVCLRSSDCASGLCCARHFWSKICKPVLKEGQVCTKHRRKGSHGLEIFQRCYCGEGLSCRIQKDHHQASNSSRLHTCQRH

[10] = test system: Inhibin beta A chain (activin A); test: small molecules binding activin A – biochemical, small-molecule microarray, 635 nm fluorescence scan, primary screen (AID 1107); conditions: INHBA, higher = more signal;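 further: mouse activin A protein probed at 4.33 µg/mL on printed slides; score merges bound-protein fluorescence near 667 nm with spot signal-to-noise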
[11] = test system: Human papillomavirus type 1a protein E7 (residues 44-93); test: small molecules binding HPV E7 44-93 – biochemical, small-molecule microarray, residues 44-93, 635 nm fluorescence, primary screen (AID 1108); conditions: fluorescence 635 nm, higher = more signal;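 further: E7 fragment applied at 1 µg/mL in TBST for 1 h at 4 C; score combines spot fluorescence with its signal to noise ratio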
[12] = hepatitis C replication reporter changes, two-sided – Huh7 cells, luciferase reporter, HCV replication inhibitor project, primary screen (AID 1109); conditions: Huh7 HCV replicon luciferase reporter, 48 h; higher = more signal;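 further: huh7 hepatoma cells harbouring a luciferase neomycin HCV replicon reporter; luciferase luminescence as measure of HCV replicon replication; test concentration not given here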
[13] = target: Left-right determination factor 2 (Homo sapiens) (UniProt O00292); test: small molecules binding LEFTY2 protein – biochemical, small-molecule microarray, 635 nm fluorescence scan, primary screen (AID 1110); conditions: higher = more signal
Sequence of Left-right determination factor 2 (Homo sapiens) (O00292 whole entry, looked up): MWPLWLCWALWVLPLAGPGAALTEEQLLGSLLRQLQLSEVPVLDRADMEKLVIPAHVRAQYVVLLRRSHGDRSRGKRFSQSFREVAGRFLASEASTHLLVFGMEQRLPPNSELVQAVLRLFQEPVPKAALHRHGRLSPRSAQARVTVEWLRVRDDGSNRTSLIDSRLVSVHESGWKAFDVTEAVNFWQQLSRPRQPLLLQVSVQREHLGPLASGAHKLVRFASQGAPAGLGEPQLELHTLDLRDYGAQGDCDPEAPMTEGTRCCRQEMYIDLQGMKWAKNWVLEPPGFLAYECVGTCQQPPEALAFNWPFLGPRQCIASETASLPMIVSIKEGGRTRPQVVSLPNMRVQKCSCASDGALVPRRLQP

[14] = target: Calmodulin-1 (Homo sapiens) (UniProt P0DP23); test: small molecules binding calmodulin-1 with EGTA – biochemical, small-molecule microarray, Cy5-labelled CALM1, profiling panel (AID 1111); conditions: Cy5-CALM1 binding fluorescence, higher = more signal;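 further: labelled calmodulin applied in Tris saline Tween buffer holding calcium plus EGTA and DTT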
[15] = target: Calmodulin-1 (Homo sapiens) (UniProt P0DP23); test: small molecules binding Ca-loaded calmodulin-1 – biochemical, small-molecule microarray, Cy5-labelled CALM1, plus calcium, artefact control for SMM control-protein annotation, profiling panel (AID 1112); conditions: Cy5-CALM1 binding fluorescence, higher = more signal;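 further: score merges spot fluorescence with signal to noise from triplicate slides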
[16] = probe aWnt5a binding to arrayed compounds – biochemical, biotinylated probe, 635/667 nm fluorescence, primary screen (AID 1113); conditions: small-molecule microarray, higher = more signal;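 further: score merges 667 nm fluorescence intensity with signal-to-noise per printed feature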
[17] = probe aShh binding to arrayed compounds – biochemical, biotinylated probe, 635/667 nm fluorescence, primary screen (AID 1114); conditions: small-molecule microarray, higher = more signal;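 further: probe is biotin-labelled aShh protein from a stem cell growth factor screen; measures binding of labelled protein to compounds printed on the slide; score merges feature fluorescence at 667 nm with signal-to-noise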
[18] = probe aNog binding to arrayed compounds – biochemical, biotinylated probe, 635/667 nm fluorescence, primary screen (AID 1115); conditions: small-molecule microarray, higher = more signal;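 further: probe is biotinylated aNog protein used at 0.15 µg/mL for 1 h at 4 C; z-score combines 667 nm fluorescence of each spot with its signal to noise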
[19] = target: Torsin-1A-interacting protein 1 (Homo sapiens) (UniProt Q5JTV8); test: compound microarray binding of lysate hLAP1 – cell lysate, small-molecule microarray, COS7 lysate, 635/667 nm fluorescence, primary screen (AID 1116); conditions: 635 nm fluorescence, higher = more signal
Sequence of Torsin-1A-interacting protein 1 (Homo sapiens) (Q5JTV8 whole entry, looked up): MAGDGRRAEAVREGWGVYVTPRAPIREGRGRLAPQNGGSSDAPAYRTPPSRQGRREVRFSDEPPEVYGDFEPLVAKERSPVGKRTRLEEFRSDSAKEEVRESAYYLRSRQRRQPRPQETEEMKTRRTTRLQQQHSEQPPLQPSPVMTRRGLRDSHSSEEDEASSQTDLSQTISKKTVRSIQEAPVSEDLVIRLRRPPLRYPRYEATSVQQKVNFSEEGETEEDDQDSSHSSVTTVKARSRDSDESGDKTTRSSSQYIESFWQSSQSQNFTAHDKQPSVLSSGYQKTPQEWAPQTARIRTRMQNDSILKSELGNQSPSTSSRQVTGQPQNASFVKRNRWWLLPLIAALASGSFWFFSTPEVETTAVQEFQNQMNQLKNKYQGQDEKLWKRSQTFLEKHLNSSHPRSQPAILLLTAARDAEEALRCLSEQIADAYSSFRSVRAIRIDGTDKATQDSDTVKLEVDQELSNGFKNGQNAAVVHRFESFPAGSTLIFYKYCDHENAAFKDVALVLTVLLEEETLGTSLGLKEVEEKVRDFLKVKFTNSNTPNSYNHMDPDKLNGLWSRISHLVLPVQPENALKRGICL

[20] = target: Alpha-bungarotoxin (Bungarus multicinctus) (UniProt P60615); test: compounds binding labelled alpha-BTX control protein – biochemical, small-molecule microarray, Alexa647 label, 635/667 nm fluorescence, artefact control for SMM control protein annotation, profiling panel (AID 1117); conditions: alpha-BTX-A647 binding fluorescence, higher = more signal
Sequence of Alpha-bungarotoxin (Bungarus multicinctus) (P60615 whole entry, looked up): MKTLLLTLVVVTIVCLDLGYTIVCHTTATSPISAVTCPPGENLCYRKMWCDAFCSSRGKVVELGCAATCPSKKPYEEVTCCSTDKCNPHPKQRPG

| SMILES | composite z-score [1] | composite z-score [2] | composite z-score [3] | z-score [4] | composite z-score [5] | composite z-score [6] | composite z-score [7] | composite z-score [8] | composite z-score [9] | composite z-score [10] | composite z-score [11] | z-score [12] | composite z-score [13] | composite z-score [14] | composite z-score [15] | composite z-score [16] | composite z-score [17] | composite z-score [18] | composite z-score [19] | composite z-score [20] |
| --- | --- | --- | --- | --- | --- | --- | --- | --- | --- | --- | --- | --- | --- | --- | --- | --- | --- | --- | --- | --- |
| COc1cc2c(cc1OC)CN(C(=O)[C@@H]1[C@H]3C(=O)O[C@H](c4ccccc4)[C@H](c4ccccc4)N3[C@H](c3ccccc3OCCO)[C@@]13C(=O)Nc1ccc(C#CCCO)cc13)CC2 | 1.53 | 0.235 | 0.547 | 0.107 (inactive) | 0.885 | 0.926 | 0.179 | 0.896 | 0.249 | 0.91 | 1.35 | -2.36 | 0.268 | 1.16 | 0.104 | -0.133 | 0.292 | 1.16 | 2.22 | 1.49 |
| CCOC(=O)C[C@H]1[C@H](OC(=O)c2ccccc2-c2ccccc2)[C@@H](NC(=O)CC(C)C)c2cc(OCCCO)ccc2N1C(=O)Cc1ccc(OC)cc1 | 0.0681 | -0.235 | 0.0198 | -0.284 (inactive) | 0.215 | -0.199 | -0.0484 | -0.305 | -0.239 | 0.328 | -0.0946 | -1.25 | -0.262 | -0.0904 | -0.265 | -0.0953 | 0.199 | -0.326 | 0.784 | -0.213 |
| Cc1ccc(S[C@]2(C(=O)O)CC(=O)N(C(C)C)[C@@H]2c2ccc(CO)cc2I)cc1 | 1.33 | 0.831 | 1.18 | -2.55 (inactive) | 0.0877 | 0.511 | -0.645 | 0.315 | -0.27 | 1.33 | 0.506 | -1.31 | -0.195 | 1.75 | 0.845 | 0.0611 | 0.111 | 1.65 | 0.836 | 1.18 |
| CC(C)c1ccc(NN2C(C(O)c3ccc(B(O)O)cc3)C=CC3C(=O)N(c4ccccc4)C(=O)C32)cc1 (stereo not given) | 1.24 | 0.942 | 1.05 | 0.844 (inactive) | 1.11 | 1.25 | -0.109 | 1.38 | -0.381 | 0.849 | 1.25 | 4.39 | -0.355 | 2.02 | 1.08 | 0.0324 | -0.0362 | 2.19 | 2.08 | 1.27 |
| C=CCOC(=O)[C@H]1[C@@H]2C(=O)O[C@@H](c3ccccc3)[C@@H](c3ccccc3)N2[C@@H](c2ccc(OCCOC(=O)[C@H]3C[C@H]4C(=O)N[C@@H](CCCCNC(C)=O)C(=O)N4[C@H]3c3ccc(O)cc3)cc2)[C@]12C(=O)Nc1ccc(I)cc12 | 1.33 | -0.182 | -0.717 | -0.0027 (inactive) | 0.707 | 1.11 | 0.506 | 1.26 | 0.667 | 1.02 | 0.804 | -3.26 | 0.418 | 0.124 | -0.732 | -0.0236 | 0.123 | -0.238 | 0.612 | 0.963 |
| CC(C)NC(=O)[C@@]1(c2ccc([N+](=O)[O-])cc2)CC(=O)N(C2CCCCC2)[C@@H]1c1ccc(CO)cc1I | 1.04 | 0.719 | 0.902 | 0.61 (inactive) | -0.0505 | 0.406 | -0.527 | -0.573 | -0.566 | -0.524 | 0.621 | -2.16 | -0.159 | 0.249 | 0.272 | 0.0375 | -0.189 | 0.176 | 0.707 | -0.174 |

Source: PubChem BioAssay
